The record followed here is article PMC5540273 (PLoS ONE, 2017).

Among the test systems are AAK1; ABL1-nonphosphorylated; ABL1-phosphorylated; ABL2; ACVR1B; ACVR1; ACVR2A; ACVR2B; ACVRL1; ADCK4; AKT1; AKT2.
What all share (details): concentration: 1 μM, replicates: in singlicate; n = 1
Another assay has as its system T1, ADCK3.
T1 construct: gene CABC1
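Further: KINOMEscan kinase panel screen.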

In the case of `Cc1ccc(NC(=O)c2cccc(C#N)c2)cc1-c1ccc(C(=O)Nc2ccncc2)cc1` [GSK1398463], the “%Inh” value in the assay with AAK1 is recorded as 73%; with ABL1-nonphosphorylated it was 50%; with ABL1-phosphorylated, 10%; in the assay with ABL2, 54%; in the assay with ACVR1B, 0%; with ACVR1, 18%. For the same compound, the “%Inh” value with ACVR2A turned out to be 0%; with ACVR2B, 0%; in the assay on ACVRL1 it was 2%; in the assay on ADCK3 it was 18%; in the assay with ADCK4, 6%; in the assay on AKT1, 0%. For the same compound, the “%Inh” value in the assay with AKT2 was 0%.

For the compound `CCn1c(-c2ccncc2)nc2cnccc21` [SB-735216], the “%Inh” value was 0% with AAK1; 26% in the assay on ABL1-nonphosphorylated; 0% in the assay on ABL1-phosphorylated; 0% in the assay with ABL2; 14% in the assay on ACVR1B; 40% in the assay with ACVR1. Besides, the “%Inh” value was 0% in the assay on ACVR2A; 4% in the assay on ACVR2B; 0% in the assay with ACVRL1; 15% in the assay with ADCK3; 6% in the assay with ADCK4; 0% in the assay on AKT1. In addition, in the assay on AKT2, the “%Inh” value is listed as 0%.

For the compound `Oc1ccc2ncnc(Nc3ccc(OCc4ccccc4)cc3)c2c1` [GI262866], the “%Inh” value in the assay with AAK1 is recorded as 0%; in the assay on ABL1-nonphosphorylated it was 0%; in the assay with ABL1-phosphorylated, 0%; in the assay on ABL2, 7%; in the assay on ACVR1B, 0%; with ACVR1, 0%. The “%Inh” value in the assay on ACVR2A is 0%; in the assay on ACVR2B, 9%; in the assay on ACVRL1 it was 0%; in the assay on ADCK3, 0%; with ADCK4, 0%; in the assay with AKT1, 0%. In addition, the “%Inh” value with AKT2 stood at 9%.

In the case of `Clc1cccc(-c2nc(Nc3ccncc3)c3ccccc3n2)c1` [GW873004], the “%Inh” value in the assay on AAK1 was 0%; in the assay on ABL1-nonphosphorylated, 51%; in the assay with ABL1-phosphorylated, 14%; in the assay with ABL2, 28%; with ACVR1B, 72%; in the assay on ACVR1, 0%. In addition, the “%Inh” value in the assay on ACVR2A worked out at 25%; with ACVR2B it was 15%; with ACVRL1, 9%; in the assay with ADCK3 it was 30%; in the assay on ADCK4, 20%; with AKT1 it was 11%. The “%Inh” value in the assay with AKT2 was 0%.

Take `C[C@H]1CC[C@@H](C(=O)Nc2ccccc2)CN1c1cc(-c2ccc3c(N)n[nH]c3c2)nc(N)n1` [GSK2283293]: the “%Inh” value in the assay with AAK1 came out at 23%; in the assay with ABL1-nonphosphorylated, 0%; in the assay with ABL1-phosphorylated, 8%; with ABL2, 15%; with ACVR1B it was 0%; in the assay on ACVR1, 0%. Also, the “%Inh” value in the assay with ACVR2A came out at 0%; with ACVR2B it was 0%; in the assay with ACVRL1, 0%; in the assay with ADCK3, 11%; in the assay on ADCK4, 40%; in the assay on AKT1 it was 0%. Besides, the “%Inh” value with AKT2 is listed as 6%.

As to `Nc1nc(-c2ccc3c(N)n[nH]c3c2)cc(N2CCC[C@@H](C(=O)Nc3ccccc3)C2)n1.O=C(O)C(F)(F)F.O=C(O)C(F)(F)F` [GSK2288359], the “%Inh” value stood at 38% in the assay on AAK1; 0% with ABL1-nonphosphorylated; 0% with ABL1-phosphorylated; 0% in the assay with ABL2; 0% in the assay on ACVR1B; 0% with ACVR1. The “%Inh” value in the assay with ACVR2A is 0%; in the assay with ACVR2B it was 0%; with ACVRL1 it was 0%; in the assay on ADCK3, 0%; in the assay on ADCK4 it was 11%; in the assay on AKT1 it was 0%. The “%Inh” value in the assay with AKT2 came out at 7%.

For the compound `CC(C)(C)OC(=O)NC1CCCN(c2cc(-c3ccc4c(N)n[nH]c4c3)nc(N)n2)C1` (centres unmarked) [GSK2286096], the “%Inh” value in the assay with AAK1 came out at 60%; with ABL1-nonphosphorylated, 0%; in the assay on ABL1-phosphorylated, 0%; with ABL2 it was 6%; with ACVR1B it was 0%; in the assay with ACVR1 it was 0%. In addition, the “%Inh” value in the assay on ACVR2A was 0%; with ACVR2B, 0%; in the assay on ACVRL1 it was 0%; with ADCK3, 8%; with ADCK4, 5%; in the assay on AKT1, 0%. Also, in the assay on AKT2, the “%Inh” value stood at 0%.

Consider `Cl.c1ccc(Cn2ccc3cc(Nc4ncnc5ccccc45)ccc32)cc1` [GW275568], for which the “%Inh” value in the assay on AAK1 worked out at 17%; with ABL1-nonphosphorylated, 0%; in the assay with ABL1-phosphorylated, 30%; with ABL2, 0%; with ACVR1B it was 0%; with ACVR1, 10%. Also, the “%Inh” value was determined as 2% in the assay on ACVR2A; 16% in the assay on ACVR2B; 0% in the assay with ACVRL1; 24% in the assay on ADCK3; 4% in the assay on ADCK4; 3% in the assay with AKT1. The “%Inh” value in the assay with AKT2 is 12%.

As to `O=C(NCCCN1CCCC1=O)c1cnc(NCc2cc(Cl)ccc2Cl)nc1NC1CCNCC1`, the “%Inh” value with AAK1, in the assay with ABL1-nonphosphorylated, in the assay on ABL1-phosphorylated, in the assay on ABL2, with ACVR1B and with ACVR1 was 0% throughout. Further, the “%Inh” value worked out at 0% in the assay on ACVR2A; 0% with ACVR2B; 0% in the assay with ACVRL1; 9% in the assay with ADCK3; 0% in the assay on ADCK4; 0% with AKT1. The “%Inh” value in the assay on AKT2 was 0%.

On to `Fc1ccc(Nc2nccc(-c3c(-c4ccc(Cl)cc4)nn4ncccc34)n2)cc1F` [GW829058], for which the “%Inh” value is listed as 0% in the assay with AAK1; 0% in the assay on ABL1-nonphosphorylated; 17% in the assay with ABL1-phosphorylated; 19% in the assay on ABL2; 20% in the assay with ACVR1B; 0% in the assay with ACVR1. For the same compound, the “%Inh” value with ACVR2A is given as 0%; in the assay on ACVR2B, 0%; in the assay with ACVRL1 it was 0%; with ADCK3, 0%; in the assay with ADCK4, 0%; in the assay with AKT1, 18%. Further, the “%Inh” value in the assay with AKT2 was 9%.

On to `COc1ccc(-c2oc3ncnc(N)c3c2-c2ccc(OC)cc2)cc1` [SB-589132], for which the “%Inh” value in the assay on AAK1 is listed as 6%; with ABL1-nonphosphorylated it was 21%; in the assay on ABL1-phosphorylated, 10%; in the assay with ABL2, 20%; with ACVR1B it was 0%; with ACVR1 it was 21%. For the same compound, the “%Inh” value in the assay with ACVR2A is 0%; with ACVR2B it was 0%; in the assay on ACVRL1, 12%; in the assay on ADCK3, 12%; in the assay with ADCK4, 55%; in the assay with AKT1, 0%. For the same compound, the “%Inh” value in the assay on AKT2 was determined as 0%.

For `Cl.c1ccc(Cn2ncc3cc(Nc4ncnc5ccccc45)ccc32)cc1` [GW273749], the “%Inh” value worked out at 30% in the assay on AAK1; 38% in the assay with ABL1-nonphosphorylated; 17% with ABL1-phosphorylated; 0% in the assay on ABL2; 0% with ACVR1B; 5% in the assay on ACVR1. The “%Inh” value in the assay on ACVR2A worked out at 0%; in the assay on ACVR2B it was 0%; in the assay on ACVRL1 it was 0%; in the assay on ADCK3 it was 7%; in the assay with ADCK4, 22%; in the assay with AKT1, 0%. Besides, the “%Inh” value in the assay with AKT2 worked out at 13%.

Consider `Fc1cccc(COc2ccc(Nc3ncnc4cc[nH]c34)cc2Cl)c1`, for which the “%Inh” value with AAK1 worked out at 4%; in the assay on ABL1-nonphosphorylated, 19%; with ABL1-phosphorylated it was 21%; with ABL2, 10%; with ACVR1B, 12%; in the assay on ACVR1, 19%. Also, the “%Inh” value worked out at 0% with ACVR2A; 3% in the assay on ACVR2B; 16% with ACVRL1; 1% in the assay with ADCK3; 17% with ADCK4; 0% in the assay with AKT1. The “%Inh” value with AKT2 came to 0%.

In the case of `Clc1cc(Nc2ncnc3cc[nH]c23)ccc1OCc1ccccn1`, the “%Inh” value is on record as 7% in the assay on AAK1; 48% in the assay with ABL1-nonphosphorylated; 0% in the assay with ABL1-phosphorylated; 0% in the assay on ABL2; 28% with ACVR1B; 10% in the assay with ACVR1. Besides, the “%Inh” value with ACVR2A is on record as 0%; in the assay on ACVR2B, 0%; in the assay on ACVRL1, 5%; in the assay with ADCK3, 9%; in the assay on ADCK4, 3%; in the assay with AKT1, 10%. For the same compound, the “%Inh” value with AKT2 was 19%.
